{"source": "ChEMBL document CHEMBL4513137", "about": "“CO-ADD screening of University of Manchester (UK) compounds”", "key": {"[1]": {"system": "Klebsiella pneumoniae", "settings": "Concentration 32 ug.mL-1; ASSAY_TEST Inhibition of Bacterial Growth; detection method Absorption (OD600); MEDIA CAMHB; plate type 384well; NBS; CORNING #3640; time 18 hr"}, "[2]": {"system": "Candida albicans", "settings": "32 ug/mL"}, "[3]": {"system": "Cryptococcus neoformans", "settings": "Concentration 32 ug.mL-1; ASSAY_TEST Inhibition of Fungal Growth; detection method Resazurin; Absorption (OD600-OD570); plate type 384well; NBS; CORNING #3640"}}, "note": "Potency and affinity values are given separately.", "data": [{"smiles": "O=[N+]([O-])c1ccc(-c2ccccc2Nc2ccccc2)cc1C(F)(F)F", "values": [{"measurement": "Inhibition", "setting": "[1]", "result": 20.57, "unit": "%"}, {"measurement": "Inhibition", "setting": "[2]", "result": 12.5, "unit": "%"}, {"measurement": "Inhibition", "setting": "[3]", "result": 2.9, "unit": "%"}]}, {"smiles": "O=[N+]([O-])c1ccc(-c2c(Nc3ccccc3)cccc2-c2ccccc2)cc1", "values": [{"measurement": "Inhibition", "setting": "[1]", "result": 6.43, "unit": "%"}, {"measurement": "Inhibition", "setting": "[2]", "result": 7.71, "unit": "%"}, {"measurement": "Inhibition", "setting": "[3]", "result": 2.38, "unit": "%"}]}, {"smiles": "O=[N+]([O-])c1ccc(-c2c(Nc3ccccc3)ccc3ccccc23)cc1", "values": [{"measurement": "Inhibition", "setting": "[1]", "result": -5.26, "unit": "%"}, {"measurement": "Inhibition", "setting": "[2]", "result": 1.64, "unit": "%"}, {"measurement": "Inhibition", "setting": "[3]", "result": 0.54, "unit": "%"}]}, {"smiles": "Cc1cccc(C)c1Nc1ccccc1-c1ccccc1[N+](=O)[O-]", "values": [{"measurement": "Inhibition", "setting": "[1]", "result": 2.08, "unit": "%"}, {"measurement": "Inhibition", "setting": "[2]", "result": 6.73, "unit": "%"}, {"measurement": "Inhibition", "setting": "[3]", "result": 4.1, "unit": "%"}]}, {"smiles": "COc1cc([N+](=O)[O-])ccc1-c1c(Nc2ccccc2)cccc1OC", "values": [{"measurement": "Inhibition", "setting": "[1]", "result": 14.15, "unit": "%"}, {"measurement": "Inhibition", "setting": "[2]", "result": 5.26, "unit": "%"}, {"measurement": "Inhibition", "setting": "[3]", "result": -2.27, "unit": "%"}]}, {"smiles": "CC(=O)c1ccc(-c2ccccc2Nc2ccccc2)cc1", "values": [{"measurement": "Inhibition", "setting": "[1]", "result": 4.21, "unit": "%"}, {"measurement": "Inhibition", "setting": "[2]", "result": 1.55, "unit": "%"}, {"measurement": "Inhibition", "setting": "[3]", "result": 0.86, "unit": "%"}]}, {"smiles": "COc1cccc(Nc2ccccc2)c1-c1c(Cl)cc(Br)cc1Cl", "values": [{"measurement": "Inhibition", "setting": "[1]", "result": 24.48, "unit": "%"}, {"measurement": "Inhibition", "setting": "[2]", "result": 23.8, "unit": "%"}, {"measurement": "Inhibition", "setting": "[3]", "result": 9.7, "unit": "%"}]}, {"smiles": "O=[N+]([O-])c1cc(Cl)c(-c2ccccc2Nc2ccccc2)c(Cl)c1", "values": [{"measurement": "Inhibition", "setting": "[1]", "result": -1.39, "unit": "%"}, {"measurement": "Inhibition", "setting": "[2]", "result": 6.95, "unit": "%"}, {"measurement": "Inhibition", "setting": "[3]", "result": -0.86, "unit": "%"}]}, {"smiles": "CN(c1ccccc1)c1ccccc1-c1ccc([N+](=O)[O-])cc1", "values": [{"measurement": "Inhibition", "setting": "[1]", "result": 13.85, "unit": "%"}, {"measurement": "Inhibition", "setting": "[2]", "result": 4.63, "unit": "%"}, {"measurement": "Inhibition", "setting": "[3]", "result": 1.49, "unit": "%"}]}, {"smiles": "O=[N+]([O-])c1ccc(-c2ccccc2Nc2ccccc2)cc1F", "values": [{"measurement": "Inhibition", "setting": "[1]", "result": 14.23, "unit": "%"}, {"measurement": "Inhibition", "setting": "[2]", "result": 8.22, "unit": "%"}, {"measurement": "Inhibition", "setting": "[3]", "result": 3.42, "unit": "%"}]}, {"smiles": "Cc1cc(C)c(Nc2ccccc2-c2ccc([N+](=O)[O-])cc2)c(C)c1", "values": [{"measurement": "Inhibition", "setting": "[1]", "result": -16.56, "unit": "%"}, {"measurement": "Inhibition", "setting": "[2]", "result": 7.08, "unit": "%"}, {"measurement": "Inhibition", "setting": "[3]", "result": 1.01, "unit": "%"}]}, {"smiles": "COc1cccc(Nc2ccccc2)c1-c1ccc([N+](=O)[O-])cc1", "values": [{"measurement": "Inhibition", "setting": "[1]", "result": -2.96, "unit": "%"}, {"measurement": "Inhibition", "setting": "[2]", "result": 7.07, "unit": "%"}, {"measurement": "Inhibition", "setting": "[3]", "result": 1.49, "unit": "%"}]}, {"smiles": "COc1ccc(Nc2ccccc2-c2ccc([N+](=O)[O-])cc2)cc1", "values": [{"measurement": "Inhibition", "setting": "[1]", "result": 12.08, "unit": "%"}, {"measurement": "Inhibition", "setting": "[2]", "result": 5.77, "unit": "%"}, {"measurement": "Inhibition", "setting": "[3]", "result": 2.27, "unit": "%"}]}, {"smiles": "O=[N+]([O-])c1ccc(-c2ccccc2Nc2ccccc2)c(Cl)c1", "values": [{"measurement": "Inhibition", "setting": "[1]", "result": 13.74, "unit": "%"}, {"measurement": "Inhibition", "setting": "[2]", "result": 10.1, "unit": "%"}, {"measurement": "Inhibition", "setting": "[3]", "result": 1.38, "unit": "%"}]}, {"smiles": "O=[N+]([O-])c1ccc(-c2ccccc2Nc2ccccc2Br)cc1", "values": [{"measurement": "Inhibition", "setting": "[1]", "result": 7.18, "unit": "%"}, {"measurement": "Inhibition", "setting": "[2]", "result": 4.47, "unit": "%"}, {"measurement": "Inhibition", "setting": "[3]", "result": 1.33, "unit": "%"}]}, {"smiles": "COc1cc([N+](=O)[O-])ccc1-c1ccccc1Nc1ccccc1", "values": [{"measurement": "Inhibition", "setting": "[1]", "result": 18.46, "unit": "%"}, {"measurement": "Inhibition", "setting": "[2]", "result": 5.71, "unit": "%"}, {"measurement": "Inhibition", "setting": "[3]", "result": -0.44, "unit": "%"}]}, {"smiles": "O=[N+]([O-])c1ccc(-c2ccccc2Nc2ccccc2)cc1", "values": [{"measurement": "Inhibition", "setting": "[1]", "result": -3.59, "unit": "%"}, {"measurement": "Inhibition", "setting": "[2]", "result": 9.3, "unit": "%"}, {"measurement": "Inhibition", "setting": "[3]", "result": 1.06, "unit": "%"}]}, {"smiles": "c1ccc(Nc2ccccc2-c2ncccn2)cc1", "values": [{"measurement": "Inhibition", "setting": "[1]", "result": 8.33, "unit": "%"}, {"measurement": "Inhibition", "setting": "[2]", "result": 12.1, "unit": "%"}, {"measurement": "Inhibition", "setting": "[3]", "result": 7.92, "unit": "%"}]}, {"smiles": "Cc1cc([N+](=O)[O-])ccc1-c1ccccc1N(C)c1ccccc1", "values": [{"measurement": "Inhibition", "setting": "[1]", "result": -15.08, "unit": "%"}, {"measurement": "Inhibition", "setting": "[2]", "result": 5.96, "unit": "%"}, {"measurement": "Inhibition", "setting": "[3]", "result": -0.44, "unit": "%"}]}, {"smiles": "CC[C@@H](Nc1ccccc1-c1c(Cl)cc(Br)cc1Cl)c1ccccc1", "values": [{"measurement": "Inhibition", "setting": "[1]", "result": 20.15, "unit": "%"}, {"measurement": "Inhibition", "setting": "[2]", "result": 9.45, "unit": "%"}, {"measurement": "Inhibition", "setting": "[3]", "result": 0.76, "unit": "%"}]}, {"smiles": "Clc1cc(Br)cc(Cl)c1-c1ccccc1Nc1ccccc1", "values": [{"measurement": "Inhibition", "setting": "[1]", "result": 1.2, "unit": "%"}, {"measurement": "Inhibition", "setting": "[2]", "result": 5.55, "unit": "%"}, {"measurement": "Inhibition", "setting": "[3]", "result": 2.48, "unit": "%"}]}, {"smiles": "COc1cccc(N(C)c2cccc(OC)c2-c2ccc([N+](=O)[O-])cc2C)c1", "values": [{"measurement": "Inhibition", "setting": "[1]", "result": 4.9, "unit": "%"}, {"measurement": "Inhibition", "setting": "[2]", "result": 3.58, "unit": "%"}, {"measurement": "Inhibition", "setting": "[3]", "result": -0.6, "unit": "%"}]}, {"smiles": "Cc1ccccc1Nc1ccccc1-c1ccc([N+](=O)[O-])cc1", "values": [{"measurement": "Inhibition", "setting": "[1]", "result": -1.35, "unit": "%"}, {"measurement": "Inhibition", "setting": "[2]", "result": -0.09, "unit": "%"}, {"measurement": "Inhibition", "setting": "[3]", "result": -1.9, "unit": "%"}]}, {"smiles": "N#Cc1ccc(-c2ccccc2Nc2ccccc2)cc1", "values": [{"measurement": "Inhibition", "setting": "[1]", "result": 9.14, "unit": "%"}, {"measurement": "Inhibition", "setting": "[2]", "result": 10.8, "unit": "%"}, {"measurement": "Inhibition", "setting": "[3]", "result": 2.95, "unit": "%"}]}, {"smiles": "O=[N+]([O-])c1ccc(-c2ccccc2N(Cc2ccccc2)c2ccccc2)cc1", "values": [{"measurement": "Inhibition", "setting": "[1]", "result": 8.4, "unit": "%"}, {"measurement": "Inhibition", "setting": "[2]", "result": 8.51, "unit": "%"}, {"measurement": "Inhibition", "setting": "[3]", "result": 2.22, "unit": "%"}]}, {"smiles": "O=[N+]([O-])c1ccc2c3ccccc3n(-c3ccccc3)c2c1", "values": [{"measurement": "Inhibition", "setting": "[1]", "result": 5.72, "unit": "%"}, {"measurement": "Inhibition", "setting": "[2]", "result": 8.19, "unit": "%"}, {"measurement": "Inhibition", "setting": "[3]", "result": 2.74, "unit": "%"}]}, {"smiles": "O=[N+]([O-])c1ccc(-c2cccc3c2[nH]c2ccccc23)cc1", "values": [{"measurement": "Inhibition", "setting": "[1]", "result": 2.37, "unit": "%"}, {"measurement": "Inhibition", "setting": "[2]", "result": 4.69, "unit": "%"}, {"measurement": "Inhibition", "setting": "[3]", "result": -0.08, "unit": "%"}]}]}
